# Reference: the supplement of paper PMC9135407
# Values joined by “and” are separate entries in the source; they are usually repeats but may differ in a detail not shown here. Equal values may be shown once. Where a name gives a salt, the structure may show the parent alone. About 620 (11%) of roughly 5,800 compounds showed activity. Shown is part of a subset that was picked to be rich in actives. Values without a mark were called inactive.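 Rule for the calls: active = score above a cut-off or among the top three wells of a plate; in these data no inactive exceeds 0.85.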
# System: primary human hepatic stellate cells (donor 1)
# Test: scaled lipid accumulation score (0 = DMSO-like, 1 = nortriptyline-like); higher = stronger HSC inactivation (lipid re-accumulation), active = hit call of the paper
# Details: 48 h
# [1] = library stock concentration: 3.33 mM
# [2] = library stock concentration: 10 mM
# [3] = library stock concentration: 1 mM
# [4] = library stock concentration: 80 uM
# [5] = library stock concentration: 400 uM
# [6] = library stock concentration: 2 mM
smiles,measurement,setting,value
CCCCC[C@H](O)/C=C/C=C\C/C=C\C/C=C\CCCC(=O)O,scaled lipid accumulation score,library stock concentration: 100 uM,≤ -0.02
COc1nc(C)cnc1NS(=O)(=O)c1cccnc1-c1ccc(-c2nnco2)cc1 [Zibotentan (ZD4054)],scaled lipid accumulation score,[1],≤ 0
same,scaled lipid accumulation score,[2],≤ 0
OCC(O)C(O)CO (stereo not drawn) [Erythritol],scaled lipid accumulation score,[1],≤ 0
same,scaled lipid accumulation score,[2],≤ -0.001
CNCCCN1c2ccccc2CCc2ccccc21 [Desipramine hydrochloride],scaled lipid accumulation score,library stock concentration: 6.6 mM,0.471
same,scaled lipid accumulation score,[2],0.667
CNCCCN1c2ccccc2CCc2ccccc21.Cl [Desipramine hydrochloride] [listing 1 of 2 here],scaled lipid accumulation score,,0.887 (active)
CNCCCN1c2ccccc2CCc2ccccc21.Cl,scaled lipid accumulation score,[2],0.969 (active)
CNCCCN1c2ccccc2CCc2ccccc21.Cl [Desipramine hydrochloride] [listing 2 of 2 here],scaled lipid accumulation score,[2],1.15 (active)
CCCCC1CCC(c2nc(-c3ccncc3)no2)CC1 (stereo not drawn),scaled lipid accumulation score,[3],0.03
same,scaled lipid accumulation score,[2],≤ -0.001
CC(C)N(C[C@H]1O[C@@H](n2cnc3c(N)ncnc32)[C@H](O)[C@@H]1O)[C@H]1C[C@@H](CCc2nc3cc(C(C)(C)C)ccc3[nH]2)C1,scaled lipid accumulation score,[1],≤ 0
same,scaled lipid accumulation score,[2],0.467
CC(C)OC(=O)OCOP(=O)(CO[C@H](C)Cn1cnc2c(N)ncnc21)OCOC(=O)OC(C)C [Tenofovir Disoproxil Fumarate],scaled lipid accumulation score,[1],≤ 0
same,scaled lipid accumulation score,[2],≤ 0
CCc1c(Cl)c(O)c(Cl)c(O)c1C(=O)O[C@H]1[C@H](O)[C@H](OC)[C@H](OC/C2=C\C=C\C[C@H](O)/C(C)=C/[C@H](CC)[C@@H](O[C@@H]3OC(C)(C)[C@@H](OC(=O)C(C)C)[C@H](O)[C@@H]3O)/C(C)=C/C(C)=C/C[C@@H]([C@@H](C)O)OC2=O)O[C@@H]1C [Fidaxomicin],scaled lipid accumulation score,[1],≤ 0
same,scaled lipid accumulation score,[2],0.125
COc1ccc(CCN(C)CCCOc2ccc(S(=O)(=O)c3c(C(C)C)c4ccccc4n3C)cc2)cc1OC,scaled lipid accumulation score,[2],0.445
CC(C)CC[C@@H](O)[C@@H](C)[C@H]1CC[C@H]2[C@@H]3CC=C4C[C@@H](O)CC[C@]4(C)[C@H]3CC[C@]12C [22(R)-hydroxy Cholesterol],scaled lipid accumulation score,[3],0.045
O=C1C[C@@H]2[C@@H](/C=C/[C@@H](O)COc3cccc(C(F)(F)F)c3)[C@H](O)C[C@@H]2O1 [Fluprostenol Lactone Diol],scaled lipid accumulation score,[3],0.003
CC1=C(C(=O)Nc2cc3cn[nH]c3cc2F)C(c2ccc(C(F)(F)F)cc2)CC(=O)N1 (stereo not drawn),scaled lipid accumulation score,[4],0.022
same,scaled lipid accumulation score,[5],≤ 0 and ≤ -0.005
same,scaled lipid accumulation score,[6],0.014 and ≤ -0.005
same,scaled lipid accumulation score,[1],≤ 0
same,scaled lipid accumulation score,[2],≤ 0 and 0.096 and 0.308
"C/C=C1\NC(=O)[C@H]2CSSCC/C=C/[C@H](CC(=O)N[C@H](C(C)C)C(=O)N2)OC(=O)[C@H](C(C)C)NC1=O [Romidepsin (FK228, Depsipeptide)]",scaled lipid accumulation score,[1],0.521
same,scaled lipid accumulation score,[2],0.472
C=CC(=O)N1CCc2ccc(-n3c(=O)ccc4cnc5ccc(-c6cnn(C)c6)cc5c43)cc21,scaled lipid accumulation score,[2],1.19 (active)
C=CC(=O)Nc1cc(-n2c(=O)ccc3cnc4ccc(-c5cn[nH]c5)cc4c32)ccc1C,scaled lipid accumulation score,[4],≤ 0
same,scaled lipid accumulation score,[5],≤ 0
same,scaled lipid accumulation score,[6],0.082
same,scaled lipid accumulation score,[2],0.662
C=CC(=O)Nc1cc(-n2c(=O)ccc3cnc4ccc(-c5ccc(NS(C)(=O)=O)cc5)cc4c32)ccc1C,scaled lipid accumulation score,[4],≤ -0.001
same,scaled lipid accumulation score,[5],≤ -0.001
same,scaled lipid accumulation score,[6],0.003
same,scaled lipid accumulation score,[2],0.06
CCCCC(CC)CN=C(N)N=C(N)NCCCCCCNC(N)=NC(N)=NCC(CC)CCCC (stereo not drawn) [Alexidine hydrochloride],scaled lipid accumulation score,[2],≤ -0.027
CCCCCC1OC(O)CC1SC[C@H](NC(C)=O)C(=O)O (stereo partly drawn) [4-hydroxy Nonenal Mercapturic Acid],scaled lipid accumulation score,[3],≤ 0
Nc1c(CC(=O)O)cccc1C(=O)c1ccccc1 [Amfenac Sodium Monohydrate],scaled lipid accumulation score,[1],≤ 0
same,scaled lipid accumulation score,[2],0.019
NC1(Cc2ccc(Cl)cc2)CCN(c2ncnc3[nH]ccc23)CC1 [listing 1 of 2 here],scaled lipid accumulation score,[1],0.47
NC1(Cc2ccc(Cl)cc2)CCN(c2ncnc3[nH]ccc23)CC1 [listing 2 of 2 here],scaled lipid accumulation score,[2],1.09 (active)
NC1(C(=O)N[C@@H](CCO)c2ccc(Cl)cc2)CCN(c2ncnc3[nH]ccc23)CC1,scaled lipid accumulation score,[4],0.053
same,scaled lipid accumulation score,[5],0.049
same,scaled lipid accumulation score,[6],0.038
same,scaled lipid accumulation score,[1],≤ -0.009
same,scaled lipid accumulation score,[2],≤ 0 and 0.178
"Cl.OCCNCCCOc1cccc(Cl)c1Cl [2,3-DCPE hydrochloride]",scaled lipid accumulation score,[2],1.14 (active)
"OCCNCCCOc1cccc(Cl)c1Cl [2,3-DCPE (hydrochloride)]",scaled lipid accumulation score,[3],0.049
O=C(c1cccs1)c1ccc(OCCCO)c(Cl)c1Cl [homo-Tienilic Alcohol],scaled lipid accumulation score,[3],0.02
O=Cc1cccc2[nH]ccc12 [4-formyl Indole],scaled lipid accumulation score,[3],≤ 0
CC(C)(C)Cn1c(N)nc2ccc(-c3[nH]c(C(C)(C)C)nc3-c3ccc(F)cc3)nc21,scaled lipid accumulation score,[1],0.034
same,scaled lipid accumulation score,[2],0.268
CC(C)(C)Cn1c(N)nc2ccc(-c3[nH]c(C(C)(C)C)nc3-c3ccc(F)cc3)nc21 [Ralimetinib],scaled lipid accumulation score,[4],0.033
same,scaled lipid accumulation score,[5],0.086
same,scaled lipid accumulation score,[6],0.076
same,scaled lipid accumulation score,[2],0.481
O=C(O)CCC/C=C\C[C@H]1[C@@H](O)CC(=O)[C@@H]1/C=C/[C@@H](O)COc1cccc(C(F)(F)F)c1 [11-keto Fluprostenol],scaled lipid accumulation score,[3],≤ 0
CCN(CC)C(=O)c1cccnc1,scaled lipid accumulation score,[2],0.073
CN(C)C/C=C(/c1ccc(Br)cc1)c1cccnc1 [Zimelidine dihydrochloride],scaled lipid accumulation score,library stock concentration: 5.1 mM,0.434
same,scaled lipid accumulation score,[2],0.178
CN(C)C/C=C(/c1ccc(Br)cc1)c1cccnc1 [Zimelidine dihydrochloride monohydrate],scaled lipid accumulation score,,0.454
CN(C)C/C=C(/c1ccc(Br)cc1)c1cccnc1.Cl.Cl [Zimelidine dihydrochloride],scaled lipid accumulation score,[2],0.893 (active)
CC(=O)OCOC(c1ccc2ccccc2c1)P(=O)(OCOC(C)=O)OCOC(C)=O (stereo not drawn),scaled lipid accumulation score,library stock concentration: 11 mM,0.031
CS(=O)(=O)Nc1ccc([N+](=O)[O-])cc1Oc1ccccc1 [Nimesulide],scaled lipid accumulation score,,0.061
same,scaled lipid accumulation score,[3],≤ 0
same,scaled lipid accumulation score,[1],≤ 0
same,scaled lipid accumulation score,library stock concentration: 16.2 mM,0.012
CC(=O)OCOC(c1cc([N+](=O)[O-])ccc1Oc1ccc(Br)cc1)P(=O)(OCOC(C)=O)OCOC(C)=O (stereo not drawn),scaled lipid accumulation score,library stock concentration: 8.1 mM,0.887 (active)
Cn1cc(C(F)(F)F)nc1-c1ccc(OCC(O)CNCCOc2ccc(O)c(C(N)=O)c2)cc1 (stereo not drawn),scaled lipid accumulation score,[2],0.731
COc1cc2ncnc(Sc3nnc(C)s3)c2cc1OC [listing 1 of 2 here],scaled lipid accumulation score,[2],0.919 (active)
COc1cc2ncnc(Nc3cc(Br)c(O)c(Br)c3)c2cc1OC,scaled lipid accumulation score,[4],≤ 0
same,scaled lipid accumulation score,[5],≤ 0
same,scaled lipid accumulation score,[6],≤ 0
same,scaled lipid accumulation score,[2],0.04
COc1cc2ncnc(Sc3nnc(C)s3)c2cc1OC [listing 2 of 2 here],scaled lipid accumulation score,[1],≤ -0.009
C=CC(=O)Nc1cc(NC(=O)c2ccc(C)c(NC(=O)c3ccno3)c2)cc(C(F)(F)F)c1,scaled lipid accumulation score,[4],≤ 0
same,scaled lipid accumulation score,[5],≤ 0
same,scaled lipid accumulation score,[6],≤ 0
same,scaled lipid accumulation score,[2],0.311
Nc1ccc(-c2cccc3c(=O)cc(N4CCOCC4)oc23)cc1,scaled lipid accumulation score,[2],≤ -0.001
Nc1ncnc2nc(-c3ccc(N4CCOCC4)nc3)cc(-c3cccc(Br)c3)c12 [listing 1 of 2 here],scaled lipid accumulation score,[2],0.982 (active)
Nc1ncnc2nc(-c3ccc(N4CCOCC4)nc3)cc(-c3cccc(Br)c3)c12 [listing 2 of 2 here],scaled lipid accumulation score,[4],≤ -0.001
same,scaled lipid accumulation score,[5],0.008
same,scaled lipid accumulation score,[6],≤ -0.001
Nc1ncnc2nc(-c3ccc(N4CCOCC4)nc3)cc(-c3cccc(Br)c3)c12 [ABT 702 dihydrochloride],scaled lipid accumulation score,[2],0.275
O=C(CCBr)N1CCN(C(=O)CCBr)CC1 [Pipobroman],scaled lipid accumulation score,[2],≤ -0.027
S=C=Nc1cccc(NC(=S)NCCCCNC(=S)Nc2cccc(N=C=S)c2)c1,scaled lipid accumulation score,[1],0.004
same,scaled lipid accumulation score,[2],0.023
CCNC(=O)c1noc(-c2cc(C(C)C)c(O)cc2O)c1-c1ccc(CN2CCOCC2)cc1 [listing 1 of 2 here],scaled lipid accumulation score,[1],0.91 (active)
CCNC(=O)c1noc(-c2cc(C(C)C)c(O)cc2O)c1-c1ccc(CN2CCOCC2)cc1 [listing 2 of 2 here],scaled lipid accumulation score,[4],0.702
same,scaled lipid accumulation score,[5],0.802
same,scaled lipid accumulation score,[6],0.808
same,scaled lipid accumulation score,[2],0.831 and 0.776
CCNC(=O)c1noc(-c2cc(Cl)c(O)cc2O)c1-c1ccc(OC)cc1,scaled lipid accumulation score,[1],0.783
same,scaled lipid accumulation score,[2],0.741
CN(C)[C@@H]1CCc2[nH]c3ccc(NC(=O)c4ccc(F)cc4)cc3c2C1.Cl,scaled lipid accumulation score,[2],1.37 (active)
CN(C1CCc2c(c3ccccc3n2CC(=O)O)C1)S(=O)(=O)c1ccc(F)cc1 (stereo not drawn),scaled lipid accumulation score,[3],0.083
CN(C)CC(=O)Nc1ccc2[nH]c(=O)c3ccccc3c2c1,scaled lipid accumulation score,[1],≤ 0 and ≤ -0.009
same,scaled lipid accumulation score,[2],0.59 and 0.025
CCCCCCCCCCCCCCCC(O)C(N)CO (racemic) [DL-Dihydrosphingosine],scaled lipid accumulation score,[3],≤ -0.021
NC(=O)c1cnc(N[C@@H]2CCCC[C@@H]2N)nc1Nc1cccc(-n2nccn2)c1,scaled lipid accumulation score,[4],≤ 0
same,scaled lipid accumulation score,[5],0.015
same,scaled lipid accumulation score,[6],0.218
same,scaled lipid accumulation score,[1],0.214
same,scaled lipid accumulation score,[2],0.215 and 0.449
Cc1cc(O)cc(C)c1Cl [Chloroxylenol],scaled lipid accumulation score,[2],≤ 0
